Laboratory results reported in PubChem BioAssay (NCATS).
Inconclusive results are not listed. Unmarked numbers belong to inactive results. Calls of active or inactive are those of the source. Calls follow the shape of the dose curve; as a rule, active = well fitted cell-killing curve with a large enough effect; inconclusive = small, poorly fitted or top-dose-only effect, or effect the other way; inactive = no such curve, though single readings can be large or run the other way. Peptide text beside a SMILES is read from it.

Assay: Quantitative High-Throughput drug screen in 47 multiple myeloma cell lines against the NCATS MIPE library collection: KHM11_PLB cell viability assay (AID 1918962); also: nearly all actives have a fitted effect of over 35% in size
Conditions: KHM11 myeloma cell viability, CellTiter-Glo ATP luminescence, 48 h; series mostly up to 45.8 µM; viability, % of DMSO control: at the top concentration
Source text: PI: Beverly A. Mock Ph.D.
Laboratory of Cancer Biology and Genetics,
Center for Cancer Research, National Cancer Institute,
National Institute of Health, Bethesda, Maryland
Drug resistance and disease progression are common in multiple myeloma (MM) patients, underscoring the need for new therapeutic combinations. […] We hypothesized that effective combinations would reduce MYC expression and enhance p16 activity. […] These preclinical data identify potentially useful drug combinations for evaluation in drug-resistant MM and reveal potential mechanisms of combined drug sensitivity.
Described herein is the primary MIPE qHTS used to cherrypick compounds. Validated compounds were then further tested for potential synergistic activiy.
[1] Peat TJ, Gaikwad SM, Dubois W, Gyabaah-Kessie N, Zhang S, Gorjifard S, Phyo Z, Andres M, Hughitt VK, Simpson RM, Miller MA, Girvin AT, Taylor A, Williams D, D'Antonio N, Zhang Y, Rajagopalan A, Flietner E, Wilson K, Zhang X, Shinn P, Klumpp-Thomas C, McKnight C, Itkin Z, Chen L, Kazandijian D, Zhang J, Michalowski AM, Simmons JK, Keats J, Thomas CJ, Mock BA. Drug combinations identified by high-throughput screening promote cell cycle transition and upregulate Smad pathways in myeloma. Cancer Lett. 2023 Aug 1;568:216284. doi: 10.1016/j.canlet.2023.216284. Epub 2023 Jun 24. PMID: 37356470; PMCID: PMC10408729.
SEQUENCE No. (e.g., 1, 2, 3, etc.); […] (e.g., Cells, Incubation, Reagent, etc.); VALUE and DESCRIPTION.
1; Cells; 5 uL; white, solid bottom 1536-well Greiner assay plate.
2; Compounds; 23 nL; Kalypsis pin tool (Wako USA) equipped with a 1536-well pin head to transfer to the assay plates.
3; Incubation; 48 hours; 37C incubation.
4; Reagent;5uL; CellTiter Glo (Promega).
5; Detector; 425V; Luminescence; Viewlux PerkinElmer.
NOTES (numbers refer to Sequence numbers above)
1. The cell-based screening methods employed in this study were like those previously published. Briefly, the corresponding myeloma cell lines were screened in 1,536-well plates with 500 cells, 5-uL per well for inhibition of cell viability (assessed by measuring ATP levels with CellTiterGlo).
2. NCATS MIPE 4.0 library of approved and investigational drugs were added using the Kalypsis pin tool. Wells treated with DMSO only for 100% viability and media only wells for 0% viability were used as controls.
3. The assay plates were covered and incubated for 48 hours in a 37C, 5% CO2 incubator with controlled humidity.
4. After 48 hours, CellTilter-GloTM luminescent substrate mix (Promega) reagent was added to the assay plate and plates we incubated for 5 min at room temperature.
5. Signal was measured as median relative luminescence units on a ViewLux (PerkinElmer) multiplate reader.
[1] Heske CM, Davis MI, Baumgart JT, Wilson K, Gormally MV, Chen L, Zhang X, Ceribelli M, Duveau DY, Guha R, Ferrer M, Arnaldez FI, Ji J, Tran HL, Zhang Y, Mendoza A, Helman LJ, Thomas CJ. Matrix Screen Identifies Synergistic Combination of PARP Inhibitors and Nicotinamide Phosphoribosyltransferase (NAMPT) Inhibitors in Ewing Sarcoma. Clin Cancer Res. 2017 Dec 1;23(23):7301-7311. doi: 10.1158/1078-0432.CCR-17-1121. Epub 2017 Sep 12. PMID: 28899971; PMCID: PMC6636827.
Potency is read from the fitted curve at half-maximal effect.

Compound	Potency	viability, % of DMSO control
CN(C)c1ccc2nc3ccc(=[N+](C)C)cc-3sc2c1	4.18 µM (active)	–
COc1cc(OC)c(C(=O)CCCN2CCCC2)c(OC)c1	–	125%
O=c1c(O)c(-c2ccc(O)cc2O)oc2cc(O)cc(O)c12	–	111%
O=c1ccc2ccc(O)c(O)c2o1	11.8 µM (active)	–
Nc1nc(OCc2ccccc2)c2[nH]cnc2n1	–	75.4%
O=C(NOCC1CC1)c1ccc(F)c(F)c1Nc1ccc(I)cc1Cl	0.0235 µM (active)	–
CCC[C@@H]1C[C@@H](C(=O)N[C@@H]([C@H]2O[C@H](SC)[C@H](O)[C@@H](O)[C@H]2O)[C@@H](C)O)N(C)C1	–	96.8%
COc1c(O)cc2c(c1O)[C@@H]1O[C@H](CO)[C@@H](O)[C@H](O)[C@H]1OC2=O	–	88.8%
COC1=C(OC)C(=O)C(CCCCCCCCCCO)=C(C)C1=O	26.4 µM (active)	–
CN(C)CCCC1(c2ccc(F)cc2)OCc2cc(C#N)ccc21 (stereo not given)	–	87.1%
CC1(C)NC(=O)N(c2ccc([N+](=O)[O-])c(C(F)(F)F)c2)C1=O	–	102%
COc1cc2c(N3CCN(C(=O)Nc4ccc(OC(C)C)cc4)CC3)ncnc2cc1OCCCN1CCCCC1	8.33 µM (active)	–
COc1c2occc2cc2ccc(=O)oc12	–	116%
CNC[C@H](O)c1ccc(O)c(O)c1	–	82.8% [at 92.2 µM]
Cc1cc(Cl)ccc1OCCCC(=O)NO	11.8 µM (active)	–
Nc1ncn([C@H]2C[C@H](O)[C@@H](CO)O2)c(=O)n1	–	89.6%
O=C(c1ccccc1)c1ccc2n1CCC2C(=O)O (stereo not given)	8.33 µM (active)	–
Nc1cc(C(Cl)=C(Cl)Cl)c(S(N)(=O)=O)cc1S(N)(=O)=O	–	95.2%
Cc1nc2n(c(=O)c1CCN1CCC(c3noc4cc(F)ccc34)CC1)CCCC2	–	132%
O=C(OC1C[C@H]2CC[C@@H](C1)[N+]21CCCC1)C(O)(c1ccccc1)c1ccccc1 (stereo not given in full)	–	109%

Compound	Potency	viability, % of DMSO control
CC(C)C[C@H](NC(=O)[C@H](Cc1ccccc1)NC(=O)c1cnccn1)B(O)O	0.0083 µM (active)	–
CC1(C)C(=O)N(CCN2CCC(C(=O)c3ccc(F)cc3)CC2)c2ccccc21	2.09 µM (active)	–
CCC(C)(Oc1ccc(C2(c3ccc(OC(C)(CC)C(=O)O)cc3)CCCCC2)cc1)C(=O)O (stereo not given)	–	131%
c1cnc2cc3c(cc2n1)C1CNCC3C1	–	113%
S=c1nc[nH]c2nc[nH]c12	–	122%
O=P(O)(O)C(O)(Cn1ccnc1)P(=O)(O)O	–	104% [at 23.2 µM]
CCN(CC)CCOc1ccc(Nc2ncc3cc(-c4c(Cl)cccc4Cl)c(=O)n(C)c3n2)cc1	1.32 µM (active)	–
O=C(NCC1CCCCN1)c1cc(OCC(F)(F)F)ccc1OCC(F)(F)F (stereo not given)	9.35 µM (active)	–
CN(C)C(=O)COC(=O)Cc1ccc(OC(=O)c2ccc(N=C(N)N)cc2)cc1	0.662 µM (active)	–
Cc1cc(C2CCCCC2)n(O)c(=O)c1	4.69 µM (active)	–
Oc1ccc2ccccc2c1SSc1c(O)ccc2ccccc12	20.9 µM (active)	–
CC(=O)O[C@H]1C(=O)[C@@]2(C)C([C@H](OC(=O)c3ccccc3)[C@]3(O)C[C@H](OC(=O)[C@H](O)[C@@H](NC(=O)c4ccccc4)c4ccccc4)C(C)=C1C3(C)C)[C@]1(OC(C)=O)CO[C@@H]1C[C@@H]2O (stereo not given in full)	–	90.2%
Nc1nc(Cl)nc2c1ncn2[C@H]1C[C@H](O)[C@@H](CO)O1	1.05 µM (active)	–
COC(=O)[C@H](Cc1ccccc1)NC(=O)[C@@H](N)CC(=O)O (H-Asp-Phe-OMe)	–	105%
CC(C)Oc1ccc2c(=O)c(-c3ccccc3)coc2c1	–	140%
C=CCc1cc(OC)c(O)c(C(=O)NCCO)c1	–	155%
CCN(CC)CCOc1ccc(Cc2ccccc2)cc1	–	119%
COc1cc(Nc2c(C#N)cnc3cc(OCCCN4CCN(C)CC4)c(OC)cc23)c(Cl)cc1Cl	5.26 µM (active)	–
CN(C)C(=O)[C@H](O)[C@H](Cc1ccccc1)NC(=O)c1cc2cc(Cl)ccc2[nH]1	–	73.4%
O=c1c(O)c(-c2cc(O)c(O)c(O)c2)oc2cc(O)cc(O)c12	–	135%
